The list is not random: actives were taken first. Their share in the collection is about 2.6%.
HIF-2a inh: HIF-2a inhibition; 786-0 RCC cells HIF-2a reporter, luciferase luminescence, overnight; inhibition, % at 18.8 µM; hit rate 0.72% among 360,000; AID 624352;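 active means inhibition of the luminescence signal of 40% or more relative to plate controls, in a single-dose primary screen at 18.75 µM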
KKLEB tox: counter-screen for CF NF-kB inhibitors: cytotoxicity; KKLEB CF airway cells viability, ATPlite luminescence, overnight; stronger effect = lower value; cells stimulated with P. aeruginosa culture filtrate; activity change (cytotoxicity), % at 5 µM; hit rate 0.36% among 360,000; AID 602141;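 active means corrected activity change at or below -50% at 5 µM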
Peg3 prom inh: reduces Peg3 promoter-driven luciferase expression in HeLa; HeLa PEG-Prom luciferase reporter, luminescence, overnight; inhibition, % at 20 µM; hit rate 1.7% among 360,000; AID 588405;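 active means inhibition of at least 50% at 20 µM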
Shn3 3UTR inh: Schnurri-3 reporter inhibition in Clone20 osteoblasts; inhibition, % at 12.5 µM; hit rate 0.52% among 360,000; AID 588674; Clone20 osteoblast Shn3 3'UTR firefly luciferase, 24 h;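 active means mean inhibition of at least 75% with every replicate also reaching 75%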;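 further: 0% = median of neutral control wells and 100% = pilot-screen positive control compound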
CF NFkB block: blocks PAF-induced NF-kB reporter in cystic fibrosis cells. inhibition, % at 5 µM. AID 588850. KKLEB NF-kB-GFP reporter, GFP fluorescence overnight. hit rate 0.86% among 360,000;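 active means at least 50% inhibition at 5 µM, scaled per plate between neutral and stimulator controls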;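 further: PAF is a Pseudomonas aeruginosa culture filtrate used as stimulus; plate controls were PAF-stimulated DMSO wells for no effect and unstimulated DMSO wells for full effect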
* = called active by the depositor.

SMILES	HIF-2a inh	KKLEB tox	Peg3 prom inh	Shn3 3UTR inh	CF NFkB block
COc1ccc(C2CC(c3cccc(Cl)c3)=NN2c2ccc(S(N)(=O)=O)cc2)cc1 (stereo not drawn)	-8.4	2.2	54.0*	8.9	20.2
COc1ccc(C(=O)Nc2ccccc2C(=O)N/N=C/c2ccncc2)cc1OC	-178.7	-60.4*	-132.2	-41.1	12.2
CCCCCCN1C[C@@H](n2cc(COC(=O)c3ccccc3)nn2)[C@H](O)C[C@@H]1c1ccccc1	-4.1	3.3	65.0*	-4.1	19.9
CCOC(=O)C1CCCN(C(=S)Nc2ccc(C)cc2C)C1 (stereo not drawn)	-3.3	9.8	-13.1	2.8	-11.8
CC(=O)Nc1cccc(NC(=O)CSc2ncc(C(=O)Nc3ccc(F)cc3)c(=O)n2C)c1	-14.4	-5.7	-18.7	19.0	7.9
COCCn1c(SCC(=O)c2ccc(Cl)cc2)nnc1C(C)C	5.1	-0.6	5.2	14.6	-0.1
CCN(CC)CCNC(=O)c1ccc(NC(=O)c2ccc(Cl)c(S(=O)(=O)N3CCCCCC3)c2)cc1	30.6	4.1	87.6*	32.9	0.1
CCOc1cc(/C=C2/C(=O)ON=C2C)ccc1OCc1ccccc1F	16.9	19.2	96.8*	83.8	-42.5
O=C1C=C(Nc2ccc(O)cc2)C(=O)c2ccccc21	-221.3	-6.8	-213.3	-38.9	14.2
CCOC(=O)C1(C)CCN1C(=O)c1cccs1 (stereo not drawn)	6.8	4.8	10.5	-3.9	-12.4
O=C(c1cc(C(=O)NCCc2ccccc2)c(=O)n(CCc2ccccc2)c1)c1cc(Cl)ccc1O	10.0	-24.1	51.9*	43.8	35.7
OC[C@@H]1CN(Cc2ccccc2)C[C@H](n2cnc3c(NCc4ccc(F)cc4)ncnc32)O1	-111.4	-6.6	-101.5	-49.8	14.3
CCC(=O)Nc1ccc(-c2ccc(N3CCC(C)CC3)nn2)cc1	-217.0	1.2	-144.3	-18.7	-8.4
O=[N+]([O-])c1ccc(NC(=S)NCCc2ccccc2)cc1	-155.9	-11.8	-102.2	65.0	4.5
Oc1c(C(c2cccs2)N2CCC3(CC2)OCCO3)sc2ncnn12 (stereo not drawn)	-7.0	-4.3	12.3	87.9*	12.0
CC(C)(CC(=O)O)CC(=O)Nc1ccc2c(c1)ncn2CCc1ccccc1	14.6	0.9	6.2	-12.8	-16.9
O=C(Cn1cc(C(=O)c2ccco2)c2ccccc21)Nc1ccccc1F	10.8	-8.5	16.1	89.0*	-15.7
CCN1CCN(c2ccc(NC(=O)c3ccccc3F)cc2Cl)CC1	-213.2	-9.8	-209.7	-68.9	-4.3
CCCCC(=O)O[C@]1(C(=O)CO)CC[C@H]2[C@@H]3CCC4=CC(=O)CC[C@]4(C)[C@H]3[C@@H](O)C[C@@]21C	11.7	29.5	-6.4	19.2	57.4*
COC(=O)[C@@H]1C[C@@H]2CC[C@@H](O)C[C@@H]2N1Cc1ccc(N2CCN(C)CC2)cc1	5.0	9.2	-10.8	-1.1	-9.6
CC1(C)c2[nH]c3ccccc3c2C[C@@H]2C(=O)N(Cc3ccc(F)cc3)C(=O)N21	3.7	-12.3	62.0*	27.4	6.4
CC12C=CC(=O)C=C1CCC1C2C(O)CC2(C)C1CCC2(O)C(=O)CO (stereo not drawn)	22.8	54.4	5.9	-0.5	63.5*
CC(C)OP(=O)(c1ccc(N(C)C)cc1)C(O)c1cccnc1 (stereo not drawn)	10.2	-7.5	9.4	-3.5	-15.9
COc1ccc(C(=O)NNC(=O)c2cccc(S(=O)(=O)N3CCOCC3)c2)cc1	5.0	11.9	5.7	95.9*	-4.5
Cc1noc(C)c1CSc1nnc(-c2ccncc2)n1-c1ccc(Cl)c(Cl)c1	12.3	-2.7	8.8	8.4	-6.3
SMILES	HIF-2a inh	KKLEB tox	Peg3 prom inh	Shn3 3UTR inh	CF NFkB block
C#CCOCCOCCOCCNc1nc(N2CCN(C(=O)CCCCCCCCCCNC(=O)[C@H](CCCCN)n3cc(C[C@@H](C)CC)nn3)CC2)nc(N2CCN(C(=O)CCCCCCCCCCNC(=O)[C@H](CCCN=C(N)N)n3cc(C[C@@H](C)CC)nn3)CC2)n1	41.0*	0.2	101.3*	77.0	12.1
COc1ccc(/C=N/NC(=O)c2ccc(Cl)cc2)cc1Cn1cc(Cl)cn1	-1.5	-50.8*	11.7	69.2	16.7
COc1ccc(NC(=O)CCCN2C(=O)/C(=C\c3ccco3)SC2=S)cc1	61.3*	-0.6	21.1	-21.3	5.4
N/C(=N\OC(=O)c1ccc(Cl)c([N+](=O)[O-])c1)c1ccccc1	-19.9	-0.4	75.1*	-72.7	-10.2
CCOc1cccc2cc(C(=O)N3CC(C)OC(C)C3)c(=O)oc12 (stereo not drawn)	20.6	-11.5	52.8*	11.7	3.0
Cc1ccc(S(=O)(=O)N2[C@@H](c3ccc(C(C)(C)C)cc3)C(C(=O)O)=CC[C@H]2c2ccc3c(c2)OCO3)cc1	8.5	2.2	17.0	8.9	18.2
O=C(NCCc1cn[nH]c1)c1ccc2oc(CCc3ccccc3)nc2c1	-161.8	10.7	-109.2	-19.7	-29.8
CSc1nsc(SCC(=O)N2CCCCC2)n1	-156.2	-12.0	-129.1	-43.0	7.3

Assay outcomes deposited in PubChem by several laboratories.
